Some test systems named below: RPMI-8226 leukemia; OVCAR-8 ovarian; OVCAR-5 ovarian; OVCAR-4 ovarian; SK-OV-3 ovarian; IGROV1 ovarian; OVCAR-3 ovarian; HS 578T breast; NCI/ADR-RES ovarian; T-47D breast.
What all share (experiment): NCI-60 one-dose screen, 48 h (100 = growth as untreated, 0 = no growth, -100 = all killed)
What all share (conditions): 10 µM

About 83,000 compounds went through this panel and 20% of them were active in at least one assay; those are over-represented in the sample as a whole.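 A percent growth of 40 corresponds to 60% growth inhibition; 0 means no net growth; -100 means all cells died. Active threshold: below 10.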 A number with no mark means an inactive call. Activity calls are given as the source filed them.

This note sets out measurements from PubChem BioAssay (NCI).

As for `O=[N+]([O-])c1cccc(-c2ncc(-c3ccc(Cl)cc3Cl)[nH]2)c1`, the growth with RPMI-8226 leukemia was -8.35% (active); in the assay on OVCAR-8 ovarian it was 83.5%; in the assay on OVCAR-5 ovarian, 117%; with OVCAR-4 ovarian, 70%; in the assay on SK-OV-3 ovarian it was 115%; with IGROV1 ovarian, 26.6%. Besides, the growth in the assay on OVCAR-3 ovarian is 59.8%; in the assay with HS 578T breast, 44.9%; in the assay on NCI/ADR-RES ovarian, 97.2%; with T-47D breast, 79%.
With `Clc1ccc(/C=C2\CCCC3=C2N=C2SC=NN2C3c2ccc(Cl)cc2)cc1` (stereo not given), the growth is -12.1% (active) in the assay on RPMI-8226 leukemia; 91.4% in the assay on OVCAR-8 ovarian; 107% in the assay on OVCAR-5 ovarian; 92.1% with OVCAR-4 ovarian; 109% in the assay with SK-OV-3 ovarian; 104% with IGROV1 ovarian. Moreover, the growth in the assay on OVCAR-3 ovarian was 112%; in the assay on HS 578T breast, 96.6%; in the assay on NCI/ADR-RES ovarian, 102%; in the assay with T-47D breast, 88.2%.
`CSc1nn(-c2ccccc2)c2ncnc(Oc3ccccc3)c12`: the growth with RPMI-8226 leukemia is 84.5%; in the assay with OVCAR-8 ovarian, 99%; in the assay on OVCAR-5 ovarian it was 96.2%; in the assay on OVCAR-4 ovarian, 86.9%; in the assay on SK-OV-3 ovarian it was 104%; in the assay on IGROV1 ovarian, 87.4%. Moreover, the growth in the assay with OVCAR-3 ovarian is 91.2%; in the assay with HS 578T breast, 148%; in the assay with NCI/ADR-RES ovarian it was 96.6%; with T-47D breast it was 87.7%.
In the case of `O=C1Nc2ccc(Cl)cc2/C1=C\c1c(-c2ccc(Cl)cc2)nc2sc(C3CC3)nn12`, the growth in the assay with RPMI-8226 leukemia is 69.5%; in the assay on OVCAR-8 ovarian, 26.5%; in the assay with OVCAR-5 ovarian it was 77.8%; in the assay with OVCAR-4 ovarian, 9.28% (active); in the assay on SK-OV-3 ovarian, 39.2%; in the assay on IGROV1 ovarian it was 71.5%. In addition, the growth is 63.9% in the assay with OVCAR-3 ovarian, 7.42% (active) in the assay on HS 578T breast, 45% in the assay with NCI/ADR-RES ovarian and 50.7% in the assay with T-47D breast.
For the compound `O=[N+]([O-])c1ccc(Oc2cc(Cl)c(Cl)cc2Cl)c(C(F)(F)F)c1`, the growth in the assay with RPMI-8226 leukemia is 97.3%; in the assay with OVCAR-8 ovarian, 97.8%; in the assay on OVCAR-5 ovarian, 87%; in the assay with OVCAR-4 ovarian, 93.8%; with SK-OV-3 ovarian it was 103%; with IGROV1 ovarian it was 96.5%. The growth was 105% in the assay on OVCAR-3 ovarian, 104% in the assay on HS 578T breast, 109% with NCI/ADR-RES ovarian and 107% with T-47D breast.
For `COc1ccc2c(c1)sc1nc(-c3ccccc3)c(-c3ccc(O)c(OC)c3)n12`, the growth in the assay with RPMI-8226 leukemia is 78.5%; with OVCAR-8 ovarian, 97.5%; with OVCAR-5 ovarian it was 107%; in the assay on OVCAR-4 ovarian it was 102%; in the assay on SK-OV-3 ovarian, 96%; in the assay on IGROV1 ovarian it was 72.8%. In addition, the growth was 83.5% in the assay with OVCAR-3 ovarian, 84.6% in the assay with HS 578T breast, 64.6% in the assay with NCI/ADR-RES ovarian and 111% in the assay with T-47D breast.
As for `N#Cc1cccc(OCc2nc(N)nc(N)c2-c2ccc(Cl)c(Cl)c2)c1`, the growth in the assay on RPMI-8226 leukemia is 60.1%; in the assay on OVCAR-8 ovarian, 19.3%; with OVCAR-5 ovarian it was 35.6%; with OVCAR-4 ovarian, 88.3%; in the assay on SK-OV-3 ovarian, 39%; with IGROV1 ovarian, 17.8%. The growth was 38.5% in the assay on OVCAR-3 ovarian, 49.7% in the assay on HS 578T breast, 34.1% with NCI/ADR-RES ovarian and 71.5% with T-47D breast.
For `Cn1c(N)c(N=Nc2ccc(S(=O)(=O)Nc3nccs3)cc2)c(=O)n(C)c1=O`, the growth with RPMI-8226 leukemia was 100%; in the assay on OVCAR-8 ovarian it was 100%; in the assay on OVCAR-5 ovarian, 115%; in the assay on OVCAR-4 ovarian it was 106%; in the assay on SK-OV-3 ovarian it was 103%; in the assay with IGROV1 ovarian, 91.2%. Further, the growth was 103% in the assay with OVCAR-3 ovarian, 106% with HS 578T breast, 96% with NCI/ADR-RES ovarian and -10.2% (active) in the assay with T-47D breast.
As for `COc1cc(-c2cc(-c3cc4c([nH]c5ccccc54)c(-c4cc(OC)c(OC)c(OC)c4)n3)cc(-c3ccccc3)n2)cc(OC)c1OC`, the growth is 46% in the assay on RPMI-8226 leukemia; 70.2% in the assay on OVCAR-8 ovarian; 88.6% in the assay on OVCAR-5 ovarian; 58.6% in the assay on OVCAR-4 ovarian; 90.7% in the assay on SK-OV-3 ovarian; 74.6% in the assay on IGROV1 ovarian. The growth was 72.3% with OVCAR-3 ovarian, 52.5% with HS 578T breast, 42% in the assay on NCI/ADR-RES ovarian and 43.3% in the assay on T-47D breast.
Turning to `COc1cc(Cl)cc(-c2nn(-c3cccc(NC(=O)Nc4ccc(Cl)c(C(F)(F)F)c4)c3)cc2-c2ccncc2)c1`, the growth was -29.1% (active) in the assay on RPMI-8226 leukemia; 8.71% (active) in the assay on OVCAR-8 ovarian; 19.2% in the assay on OVCAR-5 ovarian; 16.6% with OVCAR-4 ovarian; 12% in the assay on SK-OV-3 ovarian; 30.2% in the assay with IGROV1 ovarian. In addition, the growth in the assay on OVCAR-3 ovarian is -22.6% (active); with HS 578T breast, 14.6%; in the assay with NCI/ADR-RES ovarian it was 6.07% (active); in the assay with T-47D breast, 8.1% (active).
On to `CCCCC(CCCCCC(CCCC)NCc1ccc2c(c1)OCO2)NCc1ccc2c(c1)OCO2` (stereo not given), for which the growth was -59.2% (active) in the assay on RPMI-8226 leukemia; -83.2% (active) in the assay with OVCAR-8 ovarian; -100% (active) with OVCAR-5 ovarian; -98.9% (active) in the assay on OVCAR-4 ovarian; -100% (active) in the assay on SK-OV-3 ovarian; -100% (active) with IGROV1 ovarian. Also, the growth with OVCAR-3 ovarian was -100% (active); in the assay on HS 578T breast, -67.7% (active); in the assay on NCI/ADR-RES ovarian, -99% (active); in the assay with T-47D breast, -76.6% (active).
As for `COc1ccc(-c2ccc(-c3ccc(C(=N)N)cn3)o2)cc1`, the growth in the assay with RPMI-8226 leukemia is 28.3%; in the assay with OVCAR-8 ovarian, 76.3%; in the assay on OVCAR-5 ovarian, 76.9%; in the assay with OVCAR-4 ovarian it was 61.4%; in the assay with SK-OV-3 ovarian it was 78.4%; with IGROV1 ovarian, 75.2%. The growth was 97.1% in the assay with OVCAR-3 ovarian, 94.1% in the assay on HS 578T breast, 88.1% with NCI/ADR-RES ovarian and 69.1% in the assay with T-47D breast.
Consider `Cc1cc(Nc2ccc(Cl)cc2)nc(NCCCNc2ccnc3cc(Cl)ccc23)n1`, for which the growth in the assay with RPMI-8226 leukemia was -59.8% (active); in the assay with OVCAR-8 ovarian, -53.5% (active); in the assay on OVCAR-5 ovarian, -5.16% (active); in the assay with OVCAR-4 ovarian it was -3.7% (active); in the assay on SK-OV-3 ovarian, -78.7% (active); in the assay on IGROV1 ovarian it was 6.54% (active). The growth in the assay with OVCAR-3 ovarian was -80.1% (active); in the assay on HS 578T breast, -53.4% (active); with NCI/ADR-RES ovarian, 2.15% (active); in the assay on T-47D breast, -90.2% (active).
